Whole data set: some 140,000 sequences, median “enrichment ratio after two sorts for PhoP signalling” near 0, cut for the highest 2% near 11. The entries come from a sample that favours the highest values as a whole.

B1: PhoQ; a variant is named by its letters at X, in order, P23837 (parent)
chain: MKKLLRLFFPLSLRVRFLLATAAVVLVLSLAYGMVALIGYSVSFDKTTFRLLRGESNLFYTLAKWENNKLHVELPENIDKQSPTMTLIYDENGQLLWAQRDVPWLMKMIQPDWLKSNGFHEIEADVNDTSLLLSGDHSIQQQLQEVREDDDDAEMTHSVAVNVYPATSRMPKLTIVVVDTIPVELKSSYMVWSWFIYVLSANLLLVIPLLWVAAWWSLRPIEALAKEVRELEEHNRELLNPATTRELTSLVRNLNRLLKSERERYDKYRTTLTDLTHSLKTPLXXLQXXLRSLRSEKMSVSDAEPVMLEQISRISQQIGYYLHRASMRGGTLLSRELHPVAPLLDNLTSALNKVYQRKGVNISLDISPEISFVGEQNDFVEVMGNVLDNACKYCLEFVEISARQTDEHLYIVVEDDGPGIPLSKREVIFDRGQRVDTLRPGQGVGLAVAREITEQYEGKIVAGESMLGGARMEVIFGRQHSAPKDE

In this experiment the parent is B1. The experiment in a line: enrichment ratio after two sorts for PhoP signalling (ratio (wild type AVST 3.29)); higher = more functional. Particulars: with PhoP (E. coli).
Take ANLH: the enrichment ratio is 13.

Regarding FDMV, the enrichment ratio was ≤ 0.25.

MAIR: the enrichment ratio is ≤ 0.25.

TWDF: the enrichment ratio is ≤ 0.25.

For QNMP, the enrichment ratio was ≤ 0.25.

QKNG: the enrichment ratio was ≤ 0.25.

VWKN: the enrichment ratio is ≤ 0.25.

For TWHE, the enrichment ratio is ≤ 0.25.

Take ANAW: the enrichment ratio was ≤ 0.25.

Regarding EGLC, the enrichment ratio was ≤ 0.25.

Take AGIS: the enrichment ratio turned out to be 2.92.

On to AIIV, for which the enrichment ratio stood at 3.98.

For the variant LNSI, the enrichment ratio is ≤ 0.25.

On to AGWV, for which the enrichment ratio is ≤ 0.25.

Regarding ADYV, the enrichment ratio is ≤ 0.25.

Regarding AGIV, the enrichment ratio came out at 14.4.

For the variant ANSI, the enrichment ratio turned out to be 18.

In the case of ADNS, the enrichment ratio is ≤ 0.25.

On to GNSI, for which the enrichment ratio came to 4.37.

ADIV: the enrichment ratio stood at 12.5.

In the case of ANNS, the enrichment ratio was 12.9.

Consider ANYR, for which the enrichment ratio was ≤ 0.25.

Turning to EFTF, the enrichment ratio was ≤ 0.25.

As for GVQP, the enrichment ratio was ≤ 0.25.

As to PEHG, the enrichment ratio was ≤ 0.25.

Regarding WTQP, the enrichment ratio was ≤ 0.25.

As for TWFQ, the enrichment ratio was ≤ 0.25.

On to QNLY, for which the enrichment ratio was ≤ 0.25.

For KERI, the enrichment ratio is ≤ 0.25.

With KAIG, the enrichment ratio was ≤ 0.25.

For the variant RCHM, the enrichment ratio is ≤ 0.25.

With ANIV, the enrichment ratio was determined as 13.7.

Consider ANIS, for which the enrichment ratio was 4.66.

Regarding ANHN, the enrichment ratio was ≤ 0.25.

Consider HKAP, for which the enrichment ratio was ≤ 0.25.

On to SKLA, for which the enrichment ratio amounted to 8.7.

As to SKVA, the enrichment ratio was 1.14.

In the case of SKLM, the enrichment ratio amounted to 16.3.

Consider SKVM, for which the enrichment ratio came out at 19.7.

Regarding SKLF, the enrichment ratio is 11.

Regarding NDKA, the enrichment ratio is ≤ 0.25.

Regarding ITMN, the enrichment ratio was ≤ 0.25.

In the case of VVYG, the enrichment ratio was ≤ 0.25.

Turning to VHNY, the enrichment ratio is ≤ 0.25.

With HMES, the enrichment ratio was ≤ 0.25.

On to RGTM, for which the enrichment ratio was ≤ 0.25.

TVNM: the enrichment ratio worked out at 13.5.

On to AGTM, for which the enrichment ratio is 16.2.

Turning to YWTM, the enrichment ratio was ≤ 0.25.

AGTS: the enrichment ratio came out at 7.67.

Turning to GGTM, the enrichment ratio amounted to 1.63.

Regarding KSTM, the enrichment ratio is ≤ 0.25.

As to TGTM, the enrichment ratio was found to be 15.

Turning to TVTM, the enrichment ratio came to 16.6.

SPTM: the enrichment ratio is ≤ 0.25.

SPNM: the enrichment ratio is ≤ 0.25.

FVNM: the enrichment ratio was ≤ 0.25.

For the variant DANA, the enrichment ratio was ≤ 0.25.

Regarding MGIR, the enrichment ratio is ≤ 0.25.

For the variant PYLL, the enrichment ratio is ≤ 0.25.

For VWQC, the enrichment ratio was ≤ 0.25.

Turning to KPYK, the enrichment ratio is ≤ 0.25.

For NMSK, the enrichment ratio was ≤ 0.25.

On to GWYP, for which the enrichment ratio was ≤ 0.25.

With NKWL, the enrichment ratio is ≤ 0.25.

For YWTA, the enrichment ratio was ≤ 0.25.

Take TAYI: the enrichment ratio was found to be 10.2.

On to TAGY, for which the enrichment ratio stood at 34.1.

As for TAAY, the enrichment ratio is 15.7.

For the variant KAGY, the enrichment ratio was ≤ 0.25.

On to TAPY, for which the enrichment ratio is ≤ 0.25.

Turning to NAGY, the enrichment ratio was ≤ 0.25.

Turning to NVMG, the enrichment ratio is ≤ 0.25.

Take SYKQ: the enrichment ratio was ≤ 0.25.

As for DDMM, the enrichment ratio is ≤ 0.25.

Regarding FLYG, the enrichment ratio was ≤ 0.25.

On to YCDY, for which the enrichment ratio is ≤ 0.25.

With PSFY, the enrichment ratio is ≤ 0.25.

On to WEWY, for which the enrichment ratio was ≤ 0.25.

Take VFIN: the enrichment ratio was ≤ 0.25.

As for YVGY, the enrichment ratio is ≤ 0.25.

Consider HIQN, for which the enrichment ratio is ≤ 0.25.

With MNWG, the enrichment ratio was found to be 15.6.

For MNHG, the enrichment ratio was ≤ 0.25.

In the case of MNQN, the enrichment ratio was ≤ 0.25.

Turning to MNVG, the enrichment ratio is ≤ 0.25.

Take TNWE: the enrichment ratio is ≤ 0.25.

For the variant MNWN, the enrichment ratio amounted to 15.4.

As for MNIE, the enrichment ratio is ≤ 0.25.

With MNWI, the enrichment ratio turned out to be 6.11.

MNWE: the enrichment ratio turned out to be 17.9.

As to TSGQ, the enrichment ratio is 7.96.

For PQQF, the enrichment ratio is ≤ 0.25.

For WRDC, the enrichment ratio was ≤ 0.25.

For TALM, the enrichment ratio came to 15.3.

Regarding HALM, the enrichment ratio is 14.3.

For YILM, the enrichment ratio came out at 12.1.

YELA: the enrichment ratio is ≤ 0.25.

As for YELS, the enrichment ratio came to 14.9.

KALM: the enrichment ratio is ≤ 0.25.

Regarding YEWI, the enrichment ratio was ≤ 0.25.

Regarding HYLM, the enrichment ratio is ≤ 0.25.

With WALM, the enrichment ratio came to 6.02.

Take YIGM: the enrichment ratio came out at 0.38.

HPLM: the enrichment ratio was ≤ 0.25.

Regarding QPLM, the enrichment ratio was ≤ 0.25.

As to SGGE, the enrichment ratio was ≤ 0.25.

As to MSWN, the enrichment ratio came out at 8.63.

On to TQHK, for which the enrichment ratio was ≤ 0.25.

In the case of KKLF, the enrichment ratio is ≤ 0.25.

In the case of HYYY, the enrichment ratio is ≤ 0.25.

As for VMNW, the enrichment ratio is ≤ 0.25.

Turning to NFPM, the enrichment ratio is ≤ 0.25.

For the variant MDYM, the enrichment ratio was ≤ 0.25.

Consider TGWM, for which the enrichment ratio turned out to be 0.965.

As to FLTQ, the enrichment ratio is ≤ 0.25.

On to HCKA, for which the enrichment ratio is ≤ 0.25.

With FSYE, the enrichment ratio is ≤ 0.25.

For WKLM, the enrichment ratio is ≤ 0.25.

In the case of YALM, the enrichment ratio came out at 12.7.

Consider AALM, for which the enrichment ratio was 14.8.

For the variant AKLM, the enrichment ratio stood at 12.4.

For the variant NALM, the enrichment ratio was found to be 5.51.

With YWLM, the enrichment ratio is ≤ 0.25.

VLLM: the enrichment ratio was determined as 0.26.

Take VALM: the enrichment ratio stood at 16.8.

Consider PKLM, for which the enrichment ratio is ≤ 0.25.

Turning to VILM, the enrichment ratio stood at 1.31.

For the variant RGGT, the enrichment ratio was ≤ 0.25.

In the case of TCHA, the enrichment ratio was ≤ 0.25.

On to ESLN, for which the enrichment ratio is ≤ 0.25.

AYSD: the enrichment ratio was ≤ 0.25.

As to WYCA, the enrichment ratio was ≤ 0.25.

Regarding QFWH, the enrichment ratio was ≤ 0.25.

Take FYES: the enrichment ratio is ≤ 0.25.

On to YMRA, for which the enrichment ratio was ≤ 0.25.

In the case of QDSF, the enrichment ratio is ≤ 0.25.

As for SHLA, the enrichment ratio was 3.56.

In the case of AYLM, the enrichment ratio was ≤ 0.25.

In the case of YELM, the enrichment ratio is 13.8.

Regarding SHLM, the enrichment ratio stood at 19.3.

Regarding AHLM, the enrichment ratio was determined as 12.1.

As to WNLM, the enrichment ratio was ≤ 0.25.

Regarding YHLM, the enrichment ratio turned out to be 0.877.

SHGM: the enrichment ratio is ≤ 0.25.

As for FTLM, the enrichment ratio amounted to 8.49.

Take AILM: the enrichment ratio stood at 5.76.

Turning to YELF, the enrichment ratio was 0.264.

Regarding ANLM, the enrichment ratio was found to be 13.3.

ATSH: the enrichment ratio came out at 10.6.

On to RYPH, for which the enrichment ratio was ≤ 0.25.

Turning to VVLY, the enrichment ratio was ≤ 0.25.

In the case of VSDV, the enrichment ratio was ≤ 0.25.
